In PubChem BioAssay one finds inhibition, cytotoxicity and activity data, which are given here for 29 molecules.

Assay [1] in a line: Brca1-Bard1 BiLC signal decrease – luminescence, single concentration, counter-screen for Mdm2/MdmX interaction inhibitor project, confirmation (AID 504668; call rule not given here). Particulars: Brca1/Bard1 bimolecular luciferase complementation counterscreen, at 8 µM, stronger effect = higher value. On the technique in general: A counterscreen serves to expose hits that act by an unwanted route or on another target.

Assay [2] can be described thus: inhibition of PEG-3 promoter luciferase signal – cell-based, HeLa, luciferase reporter, single concentration, confirmation (AID 602417;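 active = at 20 µM dose, 40% or more inhibition averaged across four replicates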). Particulars: HeLa PEG-Prom luciferase reporter, luminescence, overnight; at 20 µM; stronger effect = higher value.
In assay [3] the target is PEG-3 (UniProt Q6IN02). In words: inhibition of PEG-3 promoter-driven reporter – cell-based, HeLa, luciferase, CREF/GAPDH counter-screen panel, dose response (AID 624167). Particulars: CREF/GAPDH counter-screens; HeLa PEG-Prom luciferase reporter, overnight, run 1, dose range 1, at 100 µM (top of the series) unless noted.
PEG-3, sequence (Q6IN02 whole entry, looked up): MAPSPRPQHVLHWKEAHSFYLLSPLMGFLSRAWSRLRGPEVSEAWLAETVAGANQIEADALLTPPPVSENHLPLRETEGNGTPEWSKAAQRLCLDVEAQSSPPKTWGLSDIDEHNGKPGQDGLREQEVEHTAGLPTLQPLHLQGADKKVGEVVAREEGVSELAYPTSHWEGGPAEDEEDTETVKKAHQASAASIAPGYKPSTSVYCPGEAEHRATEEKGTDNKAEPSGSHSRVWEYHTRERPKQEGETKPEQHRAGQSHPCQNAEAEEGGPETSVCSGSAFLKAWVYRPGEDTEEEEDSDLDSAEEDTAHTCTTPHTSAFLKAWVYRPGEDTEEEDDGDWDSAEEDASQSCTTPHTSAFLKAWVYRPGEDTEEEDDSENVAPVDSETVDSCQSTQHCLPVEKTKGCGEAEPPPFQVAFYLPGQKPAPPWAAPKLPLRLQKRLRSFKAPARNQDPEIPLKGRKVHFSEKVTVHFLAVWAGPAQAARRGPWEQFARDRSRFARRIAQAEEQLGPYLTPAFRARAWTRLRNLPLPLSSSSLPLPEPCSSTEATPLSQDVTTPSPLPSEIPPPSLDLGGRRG
Assay [4] has as its target PEG-3 (UniProt Q6IN02). The assay is described as above. Conditions: CREF/GAPDH counter-screens; HeLa PEG-Prom luciferase reporter, overnight, run 2, dose range 1, at 100 µM (top of the series) unless noted.
In assay [5] the test system is Rat fibroblasts (CREF). The assay is described as above. Conditions: CREF/GAPDH counter-screens; run 1, dose range 1, at 100 µM (top of the series).
In assay [6] the test system is Rat fibroblasts (CREF). Described as above. Particulars: CREF/GAPDH counter-screens; run 2, dose range 1, at 100 µM (top of the series).
A short description of assay [7]: lowers stimulated NF-kB luciferase signal in Jurkat – cell-based, luminescence, single concentration, T-cell NF-kB inhibitor project, confirmation (AID 435020;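 active = inhibition reaching about 45% at 4 µM in either replicate, limit read from the data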;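 note: plate controls were PMA/ionomycin stimulated DMSO wells for no effect and unstimulated DMSO wells for full effect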). Conditions: PMA/ionomycin-induced, 16 h, at 4 µM, stronger effect = higher value.
Assay [8] in a line: PPC-1 cell viability loss – ATP content luminescence, cytotoxicity control for TRAIL apoptosis potentiator project, confirmation (AID 1447).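 Note: 0% = DMSO-treated cells and 100% = wells holding medium but no cells.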 Conditions: PPC-1 viability, ATPlite luminescence, overnight; at 5 µM; stronger effect = higher value. (In general: Cellular ATP, detected with luciferase, serves as a proxy for viable cell number.)
Assay [9] concerns the target Tumor necrosis factor receptor superfamily member 10B (Homo sapiens) (UniProt O14763). In words: viability loss of caspase-8 NB7 cells with TRAIL – with/without TRAIL, luminescence panel, confirmation (AID 651596; in the data active = activity above about 50%). Particulars: NB7 neuroblastoma + caspase-8, TRAIL sensitization, NB7 Caspase-8, with TRAIL, mean of runs, at 10 µM, stronger effect = higher value.
Test in assay [10]: as above
Particulars: NB7 neuroblastoma + caspase-8, without TRAIL, NB7 Caspase-8, without TRAIL, mean of runs, at 10 µM.

The target of assay [11] is Protein Mdm4 (Homo sapiens) + E3 ubiquitin-protein ligase Mdm2 (Homo sapiens) (UniProt O15151+Q00987). In words: human Mdm2/MdmX binding disruption – cell-based, luminescence, single concentration, set 2, confirmation (AID 504601;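 active = mean inhibition of the luminescence signal across two replicates at or above 26 percent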). Particulars: SaOS-2 split-luciferase Mdm2/MdmX complementation, at 8 µM, stronger effect = higher value.
Protein Mdm4 (Homo sapiens) + E3 ubiquitin-protein ligase Mdm2 (Homo sapiens), sequence (O15151 whole entry, looked up): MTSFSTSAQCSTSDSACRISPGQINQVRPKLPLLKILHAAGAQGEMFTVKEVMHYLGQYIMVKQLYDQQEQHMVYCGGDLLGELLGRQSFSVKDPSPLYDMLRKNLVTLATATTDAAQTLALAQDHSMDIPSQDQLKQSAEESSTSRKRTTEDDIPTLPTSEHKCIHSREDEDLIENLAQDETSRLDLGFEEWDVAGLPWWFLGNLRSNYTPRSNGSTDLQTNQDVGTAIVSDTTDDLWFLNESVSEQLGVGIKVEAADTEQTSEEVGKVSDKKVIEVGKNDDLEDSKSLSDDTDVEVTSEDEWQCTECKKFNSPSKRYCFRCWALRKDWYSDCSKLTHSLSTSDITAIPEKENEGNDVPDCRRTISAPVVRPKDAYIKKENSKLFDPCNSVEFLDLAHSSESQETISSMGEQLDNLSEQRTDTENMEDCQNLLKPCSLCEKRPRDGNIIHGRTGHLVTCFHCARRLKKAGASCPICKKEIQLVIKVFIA
Protein Mdm4 (Homo sapiens) + E3 ubiquitin-protein ligase Mdm2 (Homo sapiens), sequence (Q00987 whole entry, looked up): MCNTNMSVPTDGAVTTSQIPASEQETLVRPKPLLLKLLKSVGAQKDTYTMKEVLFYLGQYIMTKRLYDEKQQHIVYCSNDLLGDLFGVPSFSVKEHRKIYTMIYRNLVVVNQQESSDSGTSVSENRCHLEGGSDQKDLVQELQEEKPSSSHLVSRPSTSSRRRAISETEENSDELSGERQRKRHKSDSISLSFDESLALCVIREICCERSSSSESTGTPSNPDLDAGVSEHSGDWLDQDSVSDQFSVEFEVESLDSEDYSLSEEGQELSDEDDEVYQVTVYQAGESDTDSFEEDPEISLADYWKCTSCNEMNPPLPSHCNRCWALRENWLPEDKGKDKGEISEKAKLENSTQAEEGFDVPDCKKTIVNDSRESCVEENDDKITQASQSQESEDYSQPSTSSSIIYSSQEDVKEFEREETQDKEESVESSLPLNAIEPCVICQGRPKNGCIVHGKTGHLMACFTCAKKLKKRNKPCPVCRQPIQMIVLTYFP
Assay [12] can be described thus: NF-kB reporter suppression in CF airway cells – cell-based, GFP fluorescence, single concentration, confirmation (AID 602472; in the data active = inhibition above about 40%;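 note: stimulus PAF is a Pseudomonas aeruginosa filtrate and not platelet activating factor; plate controls were DMSO wells with stimulus for no effect and unstimulated DMSO wells for full effect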). Conditions: KKLEB CF airway cells, PAF-induced NF-kB-GFP fluorescence, overnight; at 5 µM; stronger effect = higher value.
Assay [13] is described as follows: HIF-2a driven luciferase blockers, single dose – luminescence, 786-0 RCC cells, confirmation (AID 651580;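 active = mean inhibition across four replicates of at least 40 percent at the single tested concentration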). Particulars: HIF-2a luciferase reporter luminescence, overnight, at 18.8 µM, stronger effect = higher value.
Assay [14] is described as follows: HIF-1a luciferase reporter signal reduction – MiaPaCa-2 cells, single concentration, counter-screen for HIF-2a inhibitor project, confirmation (AID 651589;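 active = mean inhibition of the reporter signal across four replicates at the single tested dose of 50% or more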). Particulars: MiaPaCa-2 HIF-1a luciferase reporter, desferoxamine, overnight; at 18.8 µM; stronger effect = higher value. On the technique in general: In a reporter assay the amount or activity of a reporter protein is the signal.

The target of assay [15] is Sentrin-specific protease 8 (Homo sapiens) (UniProt Q96LD8). In words: human SENP8 peptidase blockers, hit retest – biochemical, luminescence, single concentration, confirmation (AID 488912;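 active = mean inhibition across replicates above about 50%, limit read from the data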). Particulars: Recombinant SENP8, Z-RLRGG-aminoluciferin luminescence, 60 min; at 12.5 µM; stronger effect = higher value.
Sentrin-specific protease 8 (Homo sapiens), sequence (Q96LD8 whole entry, looked up, the tested form may be a part): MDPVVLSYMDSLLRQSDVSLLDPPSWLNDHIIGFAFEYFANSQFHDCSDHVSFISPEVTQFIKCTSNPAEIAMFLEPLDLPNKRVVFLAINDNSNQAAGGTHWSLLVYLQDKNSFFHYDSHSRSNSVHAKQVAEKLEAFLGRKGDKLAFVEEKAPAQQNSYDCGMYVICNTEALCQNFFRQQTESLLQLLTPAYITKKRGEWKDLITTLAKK
Assay [16] has as its target Sentrin-specific protease 6 (Homo sapiens) (UniProt Q9GZR1). In words: inhibition of human SENP6 catalytic domain – biochemical, luminescence, single concentration, confirmation (AID 488915;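 active = mean inhibition above about 50% in the one-dose retest, limit read from the data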). Conditions: recombinant SENP6, Z-RLRGG-aminoluciferin luminescence; at 12.5 µM; stronger effect = higher value.
Assay [17] addresses Sentrin-specific protease 7 (Homo sapiens) (UniProt Q9BQF6). In words: human SENP7 peptidase blockers, hit retest – biochemical, luminescence, single concentration, confirmation (AID 488917;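 active = mean inhibition above about 50% in the one-dose retest, limit read from the data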). Particulars: recombinant SENP7, Z-RLRGG-aminoluciferin luminescence, 40 min; at 12.5 µM; stronger effect = higher value.
The target in assay [18] is Caspase-3 (Homo sapiens) (UniProt P42574). As to the kind of experiment: human caspase-3 activity blockade, out-of-family – biochemical, single concentration, selectivity assay for SENP inhibitor project, confirmation (AID 488918;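 active = mean inhibition above about 50%, limit read from the data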;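 note: plate controls were enzyme with DMSO for no effect and wells without caspase-3 for full effect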). Particulars: purified caspase-3, Z-DEVD-aminoluciferin luminescence, 60 min; at 12.5 µM; stronger effect = higher value.
Caspase-3 (Homo sapiens), sequence (P42574 28-227 limits assumed): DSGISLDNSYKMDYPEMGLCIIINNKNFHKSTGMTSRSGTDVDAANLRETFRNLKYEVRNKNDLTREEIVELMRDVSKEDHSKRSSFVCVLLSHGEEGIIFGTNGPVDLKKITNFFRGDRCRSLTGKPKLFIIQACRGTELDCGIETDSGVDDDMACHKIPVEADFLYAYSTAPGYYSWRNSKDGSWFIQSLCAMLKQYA
Assay [19] is described as follows: Ultra-Glo luciferase signal interference – biochemical, single concentration, SENP8 reaction pre-completed, artefact control for SENP inhibitor project, confirmation (AID 488919;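 active = mean inhibition above about 50% when retested at one dose, limit read from the data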;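 note: plate controls were DMSO wells with completed reaction for no effect and substrate without enzyme for full effect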). Particulars: Pre-incubated SENP8/Z-RLRGG-aminoluciferin, luciferase luminescence interference; at 12.5 µM; stronger effect = higher value.
Assay [20] concerns the target COP9 signalosome complex subunit 5 (Homo sapiens) (UniProt Q92905). As to the kind of experiment: blockers of CSN-driven cullin deneddylation – biochemical, fluorescence polarization, single concentration, SCF-Nedd8OG substrate, confirmation (AID 720654; in the data active = inhibition above about 50%;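 note: 0% = DMSO with enzyme and 100% = no enzyme wells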). Particulars: Csn5 deneddylation of SCF-Nedd8OG, 90 min, at 16.6 µM, stronger effect = higher value.
Assay [21] has as its target 72 kDa type IV collagenase (Homo sapiens) (UniProt P08253). As to the kind of experiment: human MMP-2 inhibitors, single-point check – biochemical, fluorescence, single concentration, counter-screen for CSN deneddylation inhibitor project, confirmation (AID 720655;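 active = corrected plate-normalized z-score of 5 or more, or -5 or less, or inhibition of 15% or more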;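 note: plate controls were DMSO wells with enzyme for no effect and buffer wells lacking MMP-2 for full effect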). Conditions: recombinant MMP-2, FRET substrate fluorescence, 60 min; at 16.6 µM.
For assay [22], the target named is Prothrombin (Bos taurus) (UniProt P00735). As to the kind of experiment: thrombin cleavage blockers, FP readout – biochemical, fluorescence polarization, single concentration, counter-screen for CSN deneddylation inhibitor project, confirmation (AID 720656;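 active = inhibition at or above a set limit, with a fluorescence interference ratio between 0.5 and a set maximum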). Particulars: bovine thrombin cleavage of Ub4-pepOG, at 16.6 µM, stronger effect = higher value.
Prothrombin (Bos taurus), sequence (P00735 whole entry, looked up): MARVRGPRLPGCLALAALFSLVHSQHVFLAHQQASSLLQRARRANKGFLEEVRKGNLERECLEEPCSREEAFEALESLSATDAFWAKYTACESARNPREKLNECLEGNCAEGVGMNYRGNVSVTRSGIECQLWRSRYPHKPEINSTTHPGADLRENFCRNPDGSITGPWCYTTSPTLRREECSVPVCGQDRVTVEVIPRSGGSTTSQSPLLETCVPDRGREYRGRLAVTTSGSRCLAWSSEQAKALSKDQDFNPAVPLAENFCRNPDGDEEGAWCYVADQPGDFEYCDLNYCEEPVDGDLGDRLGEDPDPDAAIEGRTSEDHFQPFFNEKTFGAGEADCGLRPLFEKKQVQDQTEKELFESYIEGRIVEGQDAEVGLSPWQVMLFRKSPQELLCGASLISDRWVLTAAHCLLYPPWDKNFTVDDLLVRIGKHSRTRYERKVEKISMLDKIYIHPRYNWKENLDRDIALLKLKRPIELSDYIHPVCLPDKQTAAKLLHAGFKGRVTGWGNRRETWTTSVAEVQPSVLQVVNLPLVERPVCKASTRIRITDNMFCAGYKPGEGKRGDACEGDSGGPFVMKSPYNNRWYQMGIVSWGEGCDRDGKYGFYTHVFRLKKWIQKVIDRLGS

The other results are listed elsewhere or left out. Calls of active or inactive are those of the source.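 Rule for the calls, unless noted: active = reconfirmed compounds whose average cytotoxicity reaches 50% or more; inactive = the rest.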

Sentrin-specific protease 7 (Homo sapiens), sequence (Q9BQF6 706-1050 limits assumed): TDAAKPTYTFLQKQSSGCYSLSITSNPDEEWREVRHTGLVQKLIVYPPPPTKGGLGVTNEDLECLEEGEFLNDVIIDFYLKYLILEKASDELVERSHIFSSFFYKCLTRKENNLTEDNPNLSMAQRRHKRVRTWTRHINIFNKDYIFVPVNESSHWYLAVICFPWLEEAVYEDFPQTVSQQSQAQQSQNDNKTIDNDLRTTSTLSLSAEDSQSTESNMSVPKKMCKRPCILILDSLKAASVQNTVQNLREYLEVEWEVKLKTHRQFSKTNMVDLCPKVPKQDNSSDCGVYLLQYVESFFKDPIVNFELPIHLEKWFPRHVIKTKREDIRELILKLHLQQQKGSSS
Tumor necrosis factor receptor superfamily member 10B (Homo sapiens), sequence (O14763 whole entry, looked up): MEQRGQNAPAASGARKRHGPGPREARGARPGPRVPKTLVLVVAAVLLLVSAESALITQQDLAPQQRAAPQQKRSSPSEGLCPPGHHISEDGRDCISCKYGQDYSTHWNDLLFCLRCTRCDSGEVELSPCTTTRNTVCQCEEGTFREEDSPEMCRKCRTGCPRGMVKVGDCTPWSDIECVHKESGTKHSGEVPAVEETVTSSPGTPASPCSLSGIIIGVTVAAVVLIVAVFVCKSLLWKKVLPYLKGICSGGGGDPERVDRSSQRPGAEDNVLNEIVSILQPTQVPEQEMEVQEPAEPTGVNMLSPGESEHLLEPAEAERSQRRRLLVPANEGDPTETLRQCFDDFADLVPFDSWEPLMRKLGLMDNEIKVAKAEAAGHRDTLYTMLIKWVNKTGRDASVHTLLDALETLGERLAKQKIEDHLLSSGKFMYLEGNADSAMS
Sentrin-specific protease 6 (Homo sapiens), sequence (Q9GZR1 628-1112 limits assumed): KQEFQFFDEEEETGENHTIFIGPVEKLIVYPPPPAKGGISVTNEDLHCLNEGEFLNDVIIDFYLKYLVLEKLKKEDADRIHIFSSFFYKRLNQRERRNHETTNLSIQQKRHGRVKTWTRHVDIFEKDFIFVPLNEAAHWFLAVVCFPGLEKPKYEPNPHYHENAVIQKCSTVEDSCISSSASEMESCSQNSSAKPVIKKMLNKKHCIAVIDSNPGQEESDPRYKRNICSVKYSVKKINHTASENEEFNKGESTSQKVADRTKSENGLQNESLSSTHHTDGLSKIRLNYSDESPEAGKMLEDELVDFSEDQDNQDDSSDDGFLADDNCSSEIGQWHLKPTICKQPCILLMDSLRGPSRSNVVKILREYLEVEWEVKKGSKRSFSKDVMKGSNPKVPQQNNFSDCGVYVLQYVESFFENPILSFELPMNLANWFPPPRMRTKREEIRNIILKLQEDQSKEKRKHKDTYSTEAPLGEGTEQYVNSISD
72 kDa type IV collagenase (Homo sapiens), sequence (P08253 whole entry, looked up): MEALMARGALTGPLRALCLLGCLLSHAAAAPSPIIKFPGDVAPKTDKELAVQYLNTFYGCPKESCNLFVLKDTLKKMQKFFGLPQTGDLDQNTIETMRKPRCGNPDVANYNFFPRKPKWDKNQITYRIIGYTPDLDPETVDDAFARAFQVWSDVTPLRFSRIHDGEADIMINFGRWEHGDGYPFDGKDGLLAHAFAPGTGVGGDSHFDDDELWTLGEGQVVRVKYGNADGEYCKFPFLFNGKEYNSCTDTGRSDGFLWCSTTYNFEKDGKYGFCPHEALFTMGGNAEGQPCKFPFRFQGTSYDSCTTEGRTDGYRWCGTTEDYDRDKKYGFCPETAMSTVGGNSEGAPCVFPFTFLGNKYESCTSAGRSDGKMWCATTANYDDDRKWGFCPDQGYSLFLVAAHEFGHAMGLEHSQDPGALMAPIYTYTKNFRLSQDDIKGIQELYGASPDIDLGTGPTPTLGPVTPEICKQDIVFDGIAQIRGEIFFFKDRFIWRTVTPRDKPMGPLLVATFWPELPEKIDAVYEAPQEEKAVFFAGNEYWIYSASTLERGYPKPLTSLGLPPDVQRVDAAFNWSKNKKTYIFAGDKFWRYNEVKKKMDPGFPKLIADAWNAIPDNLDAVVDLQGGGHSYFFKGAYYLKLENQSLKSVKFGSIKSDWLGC
COP9 signalosome complex subunit 5 (Homo sapiens), sequence (Q92905 whole entry, looked up, one chain of several): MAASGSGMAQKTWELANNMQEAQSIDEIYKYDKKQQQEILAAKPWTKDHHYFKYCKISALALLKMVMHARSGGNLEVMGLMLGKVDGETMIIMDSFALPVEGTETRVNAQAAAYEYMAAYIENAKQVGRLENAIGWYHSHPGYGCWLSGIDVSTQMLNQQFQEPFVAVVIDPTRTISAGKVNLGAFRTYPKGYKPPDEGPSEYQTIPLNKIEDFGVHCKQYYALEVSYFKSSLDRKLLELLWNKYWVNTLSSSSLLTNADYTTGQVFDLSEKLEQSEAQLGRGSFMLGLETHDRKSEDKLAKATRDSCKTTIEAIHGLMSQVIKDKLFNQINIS

For the molecule `C=CCn1c(C)cc(C2=NNC(=NCC)SC2)c1C`, the inhibition (in general, the change of the read-out against control, counted positive when it falls) was 24.4% (active) in [1]; 95.2% (active) in [2]; 99.4% in assay [3]; 98.1% in [4]; 98.4% in assay [5]; 98.1% in assay [6].

On to `COc1ccc(C(=O)/C=C/Nc2ccccn2)cc1`, for which the inhibition in assay [2] is 57.9% (active); in assay [3], 95.5%; in assay [4], 94.2%; in assay [5] it was 96.2%; in assay [6], 96.7%.

For `COc1ccccc1NC(=O)C1=C(C)Nc2nc3ccccc3n2C1c1cccs1` (stereo unspecified), the inhibition in assay [7] was 42.7% (inactive).

Regarding `Oc1cccc(/C=N/Nc2ccc(Cl)nn2)c1O`, the inhibition in [7] was 0.85% (inactive).

`COc1cc(C(=O)NN(CCC#N)C2=NS(=O)(=O)c3ccccc32)cc(OC)c1OC`: the inhibition in assay [7] was -119% (inactive).

As for `Cc1ccc(-c2cc(C(=O)N/N=C/C=C/c3ccco3)c3ccccc3n2)cc1C`, the cytotoxicity in assay [8] is 56.4% (active). Moreover, the figures for the activity in assay [9] and in assay [10] were 59.7% and 70.4%, respectively.

In the case of `O=c1oc(/C=C/c2ccccc2)nc2ccccc12`, the cytotoxicity in assay [8] is 57.5% (active). The figures for the activity in [9] and in assay [10] were 76.2% and 79.7%, respectively.

Take `O=C(/C=C/c1ccc(Cl)c([N+](=O)[O-])c1)c1ccc(O)cc1`: the cytotoxicity in assay [8] is 4.1% (inactive). The inhibition in assay [11] is 103% (active); in assay [2] it was 98.9% (active); in assay [12], -37.9% (inactive); in assay [13], 20.2% (inactive); in assay [14], 105% (active); in [3] it was 102%. The results for the inhibition in assay [4], in [5] and in assay [6] were 99.1%, 99.1% and 98.7%, respectively.

Turning to `COc1cc2c(cc1OC)CN(C(=O)c1cc(=O)c3ccccc3o1)CC2`, the inhibition in assay [7] was 21.4% (inactive).

Regarding `COc1cccc(/C=C/c2ccc3ccccc3n2)c1OC(C)=O`, in assay [8], the cytotoxicity is 74.4% (active). Further, the results for the activity in assay [9] and in assay [10] were 67.2% and 60.8%, respectively.

Take `Cn1c(=NC(=O)c2cnccn2)sc2ccccc21`: the cytotoxicity in [8] is 50.8% (active). Moreover, the activity in assay [9] worked out at 57.3%; in assay [10] it was 53.5%.

`CC(=O)Nc1ccc(Nc2c3ccccc3nc3ccccc23)cc1`: the inhibition in [7] is 26.9% (inactive).

`Cc1ccc(S(=O)(=O)C2(S(=O)(=O)c3ccc(C)cc3)CCCC2)cc1`: the inhibition in [7] is 24.9% (inactive).

`COc1ccc(-c2cn3ccc(C)cc3n2)cc1`: in [8], the cytotoxicity is 89.4% (active). The inhibition in assay [15] was -5.4% (inactive); in [16], 88.1% (active); in assay [17] it was 99.5% (active); in assay [18], 95.2% (active); in assay [19], 91.2% (active). The values for the activity in [9] and in assay [10] were 82.7% and 81.1%, respectively.

As to `Cn1c(-c2ccc(C(F)(F)F)cc2)cc2onc(-c3ccccc3)c2c1=O`, the inhibition in [7] is -121% (inactive).

With `CCOc1cc(C(=O)N2CCc3cc(OC)c(OC)cc3C2)ccc1OC(F)F`, the inhibition in [7] is 57.9% (active).

In the case of `COc1ccc(-c2nc(-c3ccccc3)no2)c(OC)c1`, the cytotoxicity in [8] was 69.6% (active). Also, the inhibition was 97.4% (active) in assay [15]; 100% (active) in assay [16]; 103% (active) in assay [17]; 98.1% (active) in assay [18]; 98.1% (active) in [19]. Also, the activity in assay [9] is 82.3%; in [10] it was 80.7%.

`Cn1c(-c2ccco2)nc2cc3ccccc3cc21`: in assay [8], the cytotoxicity is 89.1% (active). Besides, the inhibition was 3.5% (inactive) in [15]; 99.6% (active) in [16]; 103% (active) in assay [17]; 98.1% (active) in [18]; 98.1% (active) in assay [19].

On to `Cc1ccc(-c2nc3ccccc3[nH]2)cc1N`, for which the cytotoxicity in assay [8] is 49.3% (inactive). Further, the inhibition is 91.6% (active) in assay [15]; 92% (active) in [16]; 102% (active) in assay [17]; 96.7% (active) in [18]; 92.3% (active) in assay [19].

In the case of `Cc1cccc(NS(=O)(=O)c2ccc(-c3cnc(C4CC4)o3)cc2)c1`, in assay [7], the inhibition is 53.5% (active).

`Cc1ccc(-n2ncc3c2CC(C)(C)CC3NC(=O)Cc2c(C)noc2C)cc1` (stereo unspecified): the inhibition in assay [7] is -15.6% (inactive).

For the molecule `Cc1nnc(N/N=C/c2ccccn2)[nH]c1=O`, the inhibition in assay [7] was 63.8% (active).

With `Clc1ccc(-c2cc(-c3ccccn3)on2)c(Cl)c1`, the cytotoxicity in [8] is 89.7% (active). The inhibition in assay [15] was 94.7% (active); in assay [16], 95.8% (active); in assay [17] it was 102% (active); in [18] it was 94.9% (active); in assay [19] it was 32.9% (inactive).

On to `O=C(Nc1ccc(NC(=O)c2cccs2)cn1)c1ccco1`, for which, in assay [8], the cytotoxicity is 42.1% (inactive). Besides, the results for the activity in [9] and in assay [10] were 63.1% and 71.5%, respectively.

`O=C(NC(Nc1nc2ccc([N+](=O)[O-])cc2s1)(C(F)(F)F)C(F)(F)F)c1ccccc1`: in assay [7], the inhibition was 80.7% (active).

Turning to `O=C(Oc1ccc(-c2nc(-c3ccccn3)no2)cc1)c1ccccc1`, the cytotoxicity in assay [8] is 44.9% (inactive). The inhibition in assay [15] is 4.5% (inactive); in [16], 23.1% (inactive); in [17], 2.6% (inactive); in [18] it was 14.5% (inactive); in [19], 2.6% (inactive).

As to `CCC(C)Cn1c(O)cc2nn(-c3nc4ccccc4s3)c(=O)c-2c1C` (stereo unspecified), the cytotoxicity in assay [8] is 53.8% (active). The inhibition in [2] is 94.5% (active); in assay [20], 102% (active); in assay [21], 16% (active); in [22] it was -1.66% (inactive); in assay [3] it was 99%; in assay [4] it was 101%. In addition, the inhibition worked out at 72.9% in [5] and 68.7% in assay [6].

Turning to `Clc1ccc2nc(-c3ccccc3)nc(C(Cl)Cl)c2c1`, the cytotoxicity in [8] was 76.5% (active). Also, the inhibition was -30.4% (inactive) in [13] and 104% (active) in [14].

`COc1ccc(C(=O)Nc2ccccc2C(=O)N/N=C/c2ccc(O)c(OC)c2)cc1`: the cytotoxicity in [8] was 96.5% (active). The inhibition in assay [15] was 97.3% (active); in assay [16] it was 98.5% (active); in assay [17] it was 102% (active); in [18], 98.4% (active); in [19] it was 83.7% (active).
